Rows were chosen to be rich in hits. Some 3.5% of all compounds tested hit in one or more screens of this group.
Bead autofluor = flagged as autofluorescent in microsphere protease counterscreen; compound autofluorescence counterscreen, microsphere flow cytometry; active compounds read high; fluorescence intensity (test concentration not listed); 3.1% of 360,000 active; in the data active = fluorescence intensity above about 16000; inconclusive = no clear call, values can overlap the other calls
BJeLR lethal = BJeLR cell viability loss; 0.17% of 300,000 active; AID 1554; BJeLR (HRASV12) viability, CellTiter-Glo ATP luminescence, 48 h; inhibition, % (concentration not given with the values); in the data active = inhibition above about 50%; inconclusive = no clear call, values can overlap the other calls
BoNT A protease = blocks Botulinum neurotoxin A light chain protease | inhibition, % at 10 µM | multiplex microsphere protease substrate cleavage, flow cytometry | 0.17% of 360,000 active; in the data active = inhibition above about 30%; inconclusive = no clear call, values can overlap the other calls; also: plate controls were buffer without enzyme for full effect and enzyme alone for no effect
Anthrax LF prot = blocks Bacillus anthracis lethal factor protease. multiplex microsphere protease cleavage assay, LF. 0.12% of 360,000 active. inhibition, % at 10 µM. AID 588501. P15917; in the data active = inhibition above about 30%; inconclusive = no clear call, values can overlap the other calls; also: plate controls were buffer without enzyme for full effect and enzyme alone for no effect
BoNT-F LC inh = BoNT F light chain protease inhibition. Multiplex microsphere protease cleavage assay, flow cytometry. inhibition, % at 10 µM. 0.22% of 360,000 active; in the data active = inhibition above about 35%, passing the limit was not always enough; inconclusive = no clear call, values can overlap the other calls; also: plate controls were buffer without enzyme for full effect and enzyme alone for no effect
BoNTA LC inh 1 = blocks botulinum neurotoxin A light chain protease | shares compounds with BoNT-F LC inh | multiplex microsphere protease assay, flow cytometry | inhibition, % at 10 µM | 3% of 720 active | AID 602139; in the data active = inhibition above about 32%
BoNTF LC inh 1 = inhibitors of Botulinum neurotoxin F light chain protease; shares compounds with BoNT-F LC inh; multiplex microsphere protease cleavage assay, flow cytometry; inhibition, % at 10 µM; 720 tested, under 10 active; AID 602140
Anthrax LF CP1 = blocks anthrax lethal factor protease; 720 tested, under 10 active; multiplex microsphere protease cleavage assay, LF; inhibition, % at 10 µM; shares compounds with BoNT-F LC inh
Active calls of the source: *; u = inconclusive; x = not tested or not shown. Unless noted, no rule for the calls is given here.

SMILES | Bead autofluor | BJeLR lethal | BoNT A protease | Anthrax LF prot | BoNT-F LC inh | BoNTA LC inh 1 | BoNTF LC inh 1 | Anthrax LF CP1
Cc1csc(C2=C(O)CN(CCc3ccccc3)C2=N)n1 | 12294 | 0.4 | -1.7 | -4.4 | -13.9 | x | x | x
CCOC(=O)CNC(=O)N(CCOC)CC1CCCN(C2Cc3ccccc3C2)C1 (configuration not stated) | 3178 | -7.6 | 3.5 | -5.4 | 5.7 | x | x | x
CN(C)S(=O)(=O)N(Cc1ccc(Br)cc1)c1ccccc1 | 11382 | 21.2 | -0.9 | -2.6 | -12.8 | x | x | x
Cc1cc2cc(CNC(=O)c3ccc4c(c3)OCO4)ccc2n1C | 1744 | 13.0 | 64.7* | -50.3 | -85.8 | 7.3 | -10.8 | 2.8
COc1ccc(NC(=O)CS(=O)CC(=O)Nc2ccc(NC(C)=O)cc2)cc1 (configuration not stated) | 4425 | -13.2 | -0.3 | 3.1 | -6.8 | x | x | x
Cc1ccccc1NC(=O)c1cccc(S(=O)(=O)Nc2cccc(C(=O)O)c2)c1 | 3658 | 9.3 | -2.9 | -1.5 | u | -1.3 | -1.1 | -1.0
COc1ccc(S(=O)(=O)N(C)C)cc1NC(=O)CCNC(=O)c1ccco1 | 3795 | -13.1 | 0.5 | 6.0 | 41.1* | 0.1 | -3.0 | 1.6
CCOC(=O)c1ccc(NC(=O)Nc2cccc(C)n2)cc1 | 2460 | -1.5 | 0.1 | -0.7 | 1.1 | x | x | x
COc1ccc(OC)c(NC(=O)C2(C)CCN2C(=O)C2(c3ccc(Cl)cc3)CCC2)c1 (configuration not stated) | 3545 | x | -0.1 | 0.4 | -1.0 | x | x | x
COc1ccccc1N1CCN(C(=O)CCCn2c(=S)[nH]c3ccccc3c2=O)CC1 | 3710 | x | -0.4 | -4.1 | 0.6 | x | x | x
O=[N+]([O-])CC(c1ccccc1)c1c[nH]c2ccccc12 (configuration not stated) | 3244 | -3.0 | 1.9 | 0.0 | u | x | x | x
COc1ccc(/C=C(\NC(=O)c2ccc(C)cc2)C(=O)Nc2c(C)n(C)n(-c3ccccc3)c2=O)cc1 | 2144 | -8.5 | 0.7 | -1.3 | 2.9 | x | x | x
O=C(CSc1ncn[nH]1)N(C1CCCCC1)C1CCCCC1 | 20145* | 4.1 | -1.2 | 1.5 | -2.6 | x | x | x
CCOC(=O)c1c(N)sc(C(=O)OCCOC)c1C | 2423 | -2.6 | 0.1 | -0.2 | 0.7 | x | x | x
Cc1cc(S(=O)(=O)Nc2cccc(C(=O)O)c2)c(C)c(S(=O)(=O)c2ccc(Cl)cc2)c1 | 3561 | 1.4 | 5.0 | 1.7 | 0.1 | x | x | x
Cc1ccc(CNC(=O)C(OC(=O)c2ccco2)C(C)C)cc1 (configuration not stated) | 11765 | -17.2 | -0.7 | -3.6 | -12.3 | x | x | x
CCOc1ccc(N2CC(=O)SC2=S)cc1 | 7508 | -1.8 | 8.5 | 6.7 | 2.6 | x | x | x
CN(/N=C/c1cccnc1)c1cnn(-c2ccc(F)c(Cl)c2)c(=O)c1Cl | 11535 | -2.3 | u | -20.5 | 36.4* | x | x | x
CCc1ccc(Nc2nc3ccccc3c(=O)s2)cc1 | 5006 | 2.9 | 8.4 | 32.8* | 75.7* | 0.2 | -2.7 | -1.2
CC1(C)CC(=O)C=C(NCCN2CCN(C(=S)NC3CCCCC3)CC2)C1 | x | -2.9 | x | x | x | x | x | x
COc1ccc(C2C(=O)N(C3CCCCC3)CC(=O)N2CCc2ccccc2)cc1OC (configuration not stated) | 21105* | -9.0 | -3.4 | -1.1 | -4.7 | x | x | x
O=C1NC(=S)N/C1=C\c1ccc(Oc2ccc(C(F)(F)F)cc2[N+](=O)[O-])c(Cl)c1 | u | 8.5 | 0.9 | -7.3 | 3.1 | x | x | x
Cc1ccc(S(=O)(=O)c2cc(C)cc(S(=O)(=O)Nc3ccc(C(=O)O)cc3)c2C)cc1 | 3745 | -3.4 | -2.1 | 5.6 | 39.4* | 0.3 | 0.6 | 0.3
Cc1nc2c(C)cccc2c2c1CCN2c1ccccc1F | 3906 | 7.2 | u | 34.9* | u | 0.1 | -5.0 | -0.2
COc1ccc(N2C(=O)C3CCCN3C2c2ccccc2)cc1Cl (configuration not stated) | 4581 | -7.8 | 0.5 | 0.2 | 53.3* | -0.5 | 4.0 | 1.2
SMILES | Bead autofluor | BJeLR lethal | BoNT A protease | Anthrax LF prot | BoNT-F LC inh | BoNTA LC inh 1 | BoNTF LC inh 1 | Anthrax LF CP1
S=c1nc(Cc2ccccc2)[nH]c2ccccc12 | 15764 | -9.4 | -11.5 | -8.3 | 51.2* | -1.0 | -5.4 | -1.2
COc1ccc(C(=O)c2sc3nc(C)cc(-c4cccs4)c3c2N)cc1 | 3055 | 0.3 | 56.4* | 20.2 | 16.8 | 27.6 | 7.7 | 13.5
Cn1c(=O)[nH]c(=O)c2c1nc1n2CC(O)CN1c1ccccc1 (configuration not stated) | 3482 | -2.5 | 2.8 | -13.5 | 36.4* | -0.4 | -0.7 | -2.3
O=C(CCn1[nH]c(=O)c2ccccc2c1=O)OC1CCCCC1 | 10269 | 3.8 | -0.3 | -1.2 | 0.6 | x | x | x
Cn1c(=O)c(=O)n(C)c2cc(S(=O)(=O)CCC(=O)Nc3ccccc3C(F)(F)F)ccc21 | 3376 | x | 0.5 | -0.8 | 0.5 | x | x | x
COc1ccccc1N1C(=O)CC(N2CCN(c3ccc(F)cc3)CC2)C1=O (configuration not stated) | 3063 | -0.3 | -2.0 | 19.1 | 40.5* | 0.5 | -3.8 | 2.1
CC(C)N(Cc1nccn1C)C(=O)c1cc(COc2cccc(C(F)(F)F)c2)on1 | 5557 | 3.9 | 0.5 | -3.6 | -1.9 | x | x | x
CCCNC(=O)C1(C)CCCN(C(=O)CN2C(=O)c3ccccc3C2=O)C1 (configuration not stated) | 4125 | x | -0.4 | -8.5 | 1.1 | x | x | x
CCOC(=O)CSc1nnc(CNC(=O)c2ccc(S(=O)(=O)N3CCOCC3)cc2)n1C | 1902 | 3.8 | -0.7 | -2.9 | -7.0 | x | x | x
COCCCNc1oc(-c2cccs2)nc1S(=O)(=O)c1ccc(C)cc1 | 4265 | -4.2 | 1.6 | 0.1 | 39.0* | -1.5 | -4.1 | 0.2
Cc1cc(C(=O)CCC(=O)N(C)CC2COc3ccccc3O2)c(C)s1 (configuration not stated) | 4073 | x | 0.3 | 1.5 | 6.1 | x | x | x
Cc1ccc(C(=O)N2CCN(c3ccc(N4CCOCC4)nn3)CC2)cc1 | 4117 | 8.7 | 4.5 | -3.3 | 7.9 | x | x | x
CCOc1ccc(-c2noc(CCCC(=O)NC3CCCCC3)n2)cc1OC | 3690 | 1.1 | 0.1 | 8.3 | 11.3 | x | x | x
CCCN1CCc2c(sc3nc(SC)n(-c4ccccc4)c(=O)c23)C1 | 5541 | -11.6 | 33.2* | 11.3 | 27.1 | 6.1 | 1.9 | 5.1
O=C(c1ccc(COc2ccccc2[N+](=O)[O-])o1)N1CCCCCC1 | 4550 | 0.2 | 2.3 | -1.7 | 26.5 | x | x | x
O=C(Nc1ccc(OC(F)F)cc1)Nc1cccc(C(F)(F)F)c1 | 20493* | 6.1 | u | -2.4 | -4.3 | x | x | x
CC(=NCCCn1ccnc1)c1c(O)n(-c2ccccc2)c(=O)[nH]c1=O | 7990 | -5.3 | -27.3 | -21.2 | u | x | x | x
CC(CN1CCOCC1)C(=O)c1ccccc1 (configuration not stated) | 10526 | 1.3 | 0.2 | -2.7 | -2.3 | -0.4 | 1.6 | -3.1
Cc1ccc2cc3cc(C(=O)NCCN4CCOCC4)oc3nc2c1 | 3441 | -18.1 | 1.2 | 3.0 | 34.6* | -0.1 | -1.9 | -0.6
CCOC(=O)C1(C)CCCN1C(=O)c1csnn1 (configuration not stated) | 3418 | x | 0.2 | -3.9 | 4.2 | x | x | x
CN(C)c1ccc(/C=C/c2ccc3ccccc3[n+]2C)cc1 | 2045 | 44.0 | 9.3 | -4.0 | -35.2 | x | x | x

Source: PubChem BioAssay (several laboratories)
